PubChem BioAssay (NCATS)
Inconclusive results are not listed. Where a call stands in place of a potency, no number is given. Activity calls are given as the source filed them. The call rests on the fitted dose curve; in most records, active means well fitted curve in the direction sought with a large enough effect; inconclusive means small, poorly fitted or top-dose-only effect, or another doubt; inactive means no such curve, though single readings can be large; an effect the other way counts as inactive or inconclusive.

Each molecule was assayed against Aldehyde dehydrogenase, mitochondrial (Homo sapiens) (UniProt P05091) (assay: qHTS for Inhibitors of the Aldehyde Dehydrogenase Family (ALDH2) Primary screen (AID 2061308; further: nearly all actives have a fitted effect of over 55% in size)). Conditions: ALDH2 enzyme inhibition qHTS, 1536-well; series mostly up to 56 µM.
In the case of `Nc1nc2c(c(N3CC[C@@H](N)C3)n1)CCCc1ccccc1-2`, the Potency is reported as “inactive”. With `c1cncc(-c2ccc(CNc3nc(N4CCOCC4)nc4ccccc34)cc2)c1` the Potency was “inactive”. For `O=C(O)Cc1cc(F)c(S(=O)(=O)N2CCN(S(=O)(=O)c3ccc4c(c3)OCCO4)CC2)cc1F`, the Potency was “inactive”. With `Cn1nnnc1Sc1ncnc2scc(-c3ccc(F)cc3)c12` the Potency was “inactive”. For `O=C(/C=C/c1ccc(OC(F)(F)F)cc1)Nc1cccc([S+](=O)([O-])Nc2ccccc2F)c1`, the Potency was “inactive”. `C/C=C\C1=CCCC1Nc1ncnc2ccc(-c3c(C)noc3C)cc12` (stereo not drawn) was tested, and the Potency was “inactive”. In the case of `O=C1c2ccccc2C(=O)N1c1ccccc1O`, the Potency is reported as “inactive”. In the case of `CCCC1CCC(C(=O)Nc2ccc(S(=O)(=O)Nc3nccs3)cc2)CC1` (stereo not drawn), the Potency is reported as “inactive”. `Nc1ccc(-c2ccc(NC(=O)c3cccs3)cn2)cc1` was tested, and the Potency was “inactive”. With `O=C(OCC#CCSc1nnc(-c2ccc3ccccc3c2)o1)c1cc2ccccc2s1` the Potency was “inactive”. With `CCOc1ccc(CCNC(=O)c2cccc(C(=O)c3ccccc3)c2)cc1OCC` the Potency was “inactive”. `CN(Cc1ccco1)c1ncnc2ccc(-c3ccc4c(c3)OCO4)cc12` was tested, and the Potency was “inactive”. In the case of `O=C(NCc1cccnc1)C1CCN(S(=O)(=O)c2cccs2)CC1`, the Potency is reported as “inactive”. For `O=C1CCCC2=C1C(c1[nH]ncc1Cl)N=C(Nc1ccccn1)N2` (stereo not drawn), the Potency was “inactive”. In the case of `CCCCNc1ncc2c(-c3ccc(S(=O)(=O)N4CCOCC4)cc3)nn(C3CCC(O)CC3)c2n1` (stereo not drawn), the Potency is reported as “inactive”. In the case of `O=c1c2ccccc2nc2sc(NCc3ccc(Oc4ccccc4)cc3)nn12`, the Potency is reported as “inactive”. `C=C(C(=O)O)[C@H]1C[C@]2(C)C(=O)CC[C@]23O[C@H]1C[C@@H]3C` was tested, and the Potency was “inactive”. `Cc1ccc(OCCn2c(CCNC(=O)c3cccc(F)c3)nc3ccccc32)cc1` was tested, and the Potency was “inactive”. In the case of `O=S(=O)(NCc1cccc2ccccc12)c1cc(Cl)c(Oc2cccc(N3CCNCC3)c2)s1`, the Potency is reported as “inactive”. In the case of `CC1=CC2/C=C(\C)CCC(O)C(=O)C(O)CC(=O)C23C(=O)NC(CC(C)C)C3C1C` (stereo not drawn), the Potency is reported as “inactive”. `O=C(Nc1nnc(-c2ccncc2)s1)NC12CC3CC(CC(C3)C1)C2` was tested, and the Potency was “inactive”. `Cc1ccc(OCCn2c(CCNC(=O)CCN3CCCCC3)nc3ccccc32)cc1` was tested, and the Potency was “inactive”. In the case of `COc1cccc(NC(=S)N2CCN(c3ccc4ccccc4n3)CC2)n1`, the Potency is reported as “inactive”. For `Cc1cc(C)n2ncc(C(=O)NC3CCC(C(C)(C)C)CC3)c2n1` (stereo not drawn), the Potency was “inactive”. `O=C(CSc1nnc(-c2cccc(S(=O)(=O)N3CCCC3)c2)n1-c1ccccc1)Nc1ccccc1` was tested, and the Potency was “inactive”. For `O=C(Nc1ccc2ccccc2c1)Nc1nnc(C2CCCCC2)s1`, the Potency was “inactive”. For `CCCn1c(C)nc2c(NCCN(C)C)nc(C)nc21`, the Potency was “inactive”. With `C=CC(=O)Nc1cc(Nc2ncc(Cl)c(-c3c[nH]c4ccccc34)n2)c(OC)cc1N(C)CCN(C)C` the Potency was “inactive”. With `O=C1NS(=O)(=O)c2cc(Cl)ccc21` the Potency was “inactive”. `COc1ccc(C2Nc3ccccc3C(=O)N2Cc2cccs2)cc1COc1c(C)cc(NC(C)=O)cc1C` (stereo not drawn) was tested, and the Potency was “inactive”. `Cc1cc2c(s1)c1cnn(Cc3c(F)ccc(F)c3F)c(=O)c1n2C` was tested, and the Potency was “inactive”. In the case of `CC(C)c1ccccc1-c1nc(NCc2ccc(-c3cccnc3)cc2)c2cccn2n1`, the Potency is reported as “inactive”. With `CCN(C)c1ncnc2ccc(-c3ccc4c(c3)OCO4)cc12` the Potency was “inactive”. In the case of `CCC(C)(CCN1CCOCC1)N(Cc1cc2ccccc2n(C)c1=O)C(=O)C1CCCCC1` (stereo not drawn), the Potency is reported as “inactive”. In the case of `COc1cccc(C2c3c(ncn(-c4ccccc4SC)c3=N)Oc3ccc4ccccc4c32)c1` (stereo not drawn), the Potency is reported as “inactive”. In the case of `Fc1cc(Nc2nc(-c3ccncc3)nc3ccccc23)ccc1-c1ccc(F)c(F)c1F`, the Potency is reported as “inactive”. `C=C1C(=O)O[C@@H]2C[C@H](C)[C@@H]3CC(=O)C(C)=C3C[C@H]12` was tested, and the Potency was “inactive”. With `O=C(OCC#CCSc1nnc(-c2cccc3ccccc23)o1)c1ccc(SC(F)(F)F)cc1` the Potency was “inactive”. `CS(=O)(=O)c1ccc(C(=O)OCC#CCSc2nnc(-c3cccc4ccccc34)o2)cc1` was tested, and the Potency was “inactive”.

What follows are molecules tested against Retinaldehyde dehydrogenase 3 (Homo sapiens) (UniProt P47895) (assay: qHTS for Inhibitors of the Aldehyde Dehydrogenase Family (ALDH1A3) Primary screen (AID 2061315)). Conditions: ALDH inhibition qHTS; series mostly up to 56 µM.
With `Nc1nc2c(c(N3CC[C@@H](N)C3)n1)CCCc1ccccc1-2` the Potency was “inactive”. For `c1cncc(-c2ccc(CNc3nc(N4CCOCC4)nc4ccccc34)cc2)c1`, the Potency was “inactive”. `O=C(O)Cc1cc(F)c(S(=O)(=O)N2CCN(S(=O)(=O)c3ccc4c(c3)OCCO4)CC2)cc1F` was tested, and the Potency was “inactive”. For `Cn1nnnc1Sc1ncnc2scc(-c3ccc(F)cc3)c12`, the Potency was “inactive”. `O=C(/C=C/c1ccc(OC(F)(F)F)cc1)Nc1cccc([S+](=O)([O-])Nc2ccccc2F)c1` was tested, and the Potency was “inactive”. For `C/C=C\C1=CCCC1Nc1ncnc2ccc(-c3c(C)noc3C)cc12` (stereo not drawn), the Potency was “inactive”. `O=C1c2ccccc2C(=O)N1c1ccccc1O` was tested, and the Potency was “inactive”. `CCCC1CCC(C(=O)Nc2ccc(S(=O)(=O)Nc3nccs3)cc2)CC1` (stereo not drawn) was tested, and the Potency was “inactive”. `Nc1ccc(-c2ccc(NC(=O)c3cccs3)cn2)cc1` was tested, and the Potency was “inactive”. With `O=C(OCC#CCSc1nnc(-c2ccc3ccccc3c2)o1)c1cc2ccccc2s1` the Potency was “inactive”. For `CCOc1ccc(CCNC(=O)c2cccc(C(=O)c3ccccc3)c2)cc1OCC`, the Potency was “inactive”. With `CN(Cc1ccco1)c1ncnc2ccc(-c3ccc4c(c3)OCO4)cc12` the Potency was “inactive”. For `O=C(NCc1cccnc1)C1CCN(S(=O)(=O)c2cccs2)CC1`, the Potency was “inactive”. With `O=C1CCCC2=C1C(c1[nH]ncc1Cl)N=C(Nc1ccccn1)N2` (stereo not drawn) the Potency was “inactive”. For `CCCCNc1ncc2c(-c3ccc(S(=O)(=O)N4CCOCC4)cc3)nn(C3CCC(O)CC3)c2n1` (stereo not drawn), the Potency was “inactive”. `O=c1c2ccccc2nc2sc(NCc3ccc(Oc4ccccc4)cc3)nn12` was tested, and the Potency was “inactive”. `C=C(C(=O)O)[C@H]1C[C@]2(C)C(=O)CC[C@]23O[C@H]1C[C@@H]3C` was tested, and the Potency was “inactive”. `Cc1ccc(OCCn2c(CCNC(=O)c3cccc(F)c3)nc3ccccc32)cc1` was tested, and the Potency was “inactive”. With `O=S(=O)(NCc1cccc2ccccc12)c1cc(Cl)c(Oc2cccc(N3CCNCC3)c2)s1` the Potency was “inactive”. In the case of `CC1=CC2/C=C(\C)CCC(O)C(=O)C(O)CC(=O)C23C(=O)NC(CC(C)C)C3C1C` (stereo not drawn), the Potency is reported as “inactive”. `O=C(Nc1nnc(-c2ccncc2)s1)NC12CC3CC(CC(C3)C1)C2` was tested, and the Potency was “inactive”. For `Cc1ccc(OCCn2c(CCNC(=O)CCN3CCCCC3)nc3ccccc32)cc1`, the Potency was “inactive”. In the case of `COc1cccc(NC(=S)N2CCN(c3ccc4ccccc4n3)CC2)n1`, the Potency is reported as “inactive”. With `Cc1cc(C)n2ncc(C(=O)NC3CCC(C(C)(C)C)CC3)c2n1` (stereo not drawn) the Potency was “inactive”. `O=C(CSc1nnc(-c2cccc(S(=O)(=O)N3CCCC3)c2)n1-c1ccccc1)Nc1ccccc1` was tested, and the Potency was “inactive”. `O=C(Nc1ccc2ccccc2c1)Nc1nnc(C2CCCCC2)s1` was tested, and the Potency was “inactive”. For `CCCn1c(C)nc2c(NCCN(C)C)nc(C)nc21`, the Potency was “inactive”. With `C=CC(=O)Nc1cc(Nc2ncc(Cl)c(-c3c[nH]c4ccccc34)n2)c(OC)cc1N(C)CCN(C)C` the Potency was “inactive”. For `O=C1NS(=O)(=O)c2cc(Cl)ccc21`, the Potency was “inactive”. With `COc1ccc(C2Nc3ccccc3C(=O)N2Cc2cccs2)cc1COc1c(C)cc(NC(C)=O)cc1C` (stereo not drawn) the Potency was “inactive”. `Cc1cc2c(s1)c1cnn(Cc3c(F)ccc(F)c3F)c(=O)c1n2C` was tested, and the Potency was “inactive”. In the case of `CC(C)c1ccccc1-c1nc(NCc2ccc(-c3cccnc3)cc2)c2cccn2n1`, the Potency is reported as “inactive”. `CCN(C)c1ncnc2ccc(-c3ccc4c(c3)OCO4)cc12` was tested, and the Potency was “inactive”. `CCC(C)(CCN1CCOCC1)N(Cc1cc2ccccc2n(C)c1=O)C(=O)C1CCCCC1` (stereo not drawn) was tested, and the Potency was “inactive”. With `COc1cccc(C2c3c(ncn(-c4ccccc4SC)c3=N)Oc3ccc4ccccc4c32)c1` (stereo not drawn) the Potency was “inactive”. With `Fc1cc(Nc2nc(-c3ccncc3)nc3ccccc23)ccc1-c1ccc(F)c(F)c1F` the Potency was “inactive”. In the case of `C=C1C(=O)O[C@@H]2C[C@H](C)[C@@H]3CC(=O)C(C)=C3C[C@H]12`, the Potency is reported as “inactive”. `O=C(OCC#CCSc1nnc(-c2cccc3ccccc23)o1)c1ccc(SC(F)(F)F)cc1` was tested, and the Potency was “inactive”. `CS(=O)(=O)c1ccc(C(=O)OCC#CCSc2nnc(-c3cccc4ccccc34)o2)cc1` was tested, and the Potency was “inactive”.
